These results are taken from PubChem BioAssay (NCATS).

In one assay the test system is PC15. Description: qHTS profiling for inhibitors of Plasmodium falciparum proliferation (AID 504749).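 Also: 0% = DMSO vehicle and full inhibition = artemisinin control.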 To be noted: P. falciparum in erythrocytes, SYBR Green DNA, 72 h; series mostly up to 28.7 µM. Put shortly: (§1)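 Parasite proliferation within erythrocytes, 72 h exposure. Endpoint: SYBR Green I fluorescence after overnight lysis at room temperature. Controls: 0.29 uM artemisinin, DMSO.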

A further assay relates to PC26. Described as above. The settings on record: P. falciparum in erythrocytes, SYBR Green DNA, 72 h; series mostly up to 28.7 µM. An outline of the steps: as §1
In another assay the test system is PC49. The assay is described as above. To be noted: P. falciparum in erythrocytes, SYBR Green DNA, 72 h; series mostly up to 28.7 µM. Put shortly: as §1
For another assay, the system named is SC27B. The assay is described as above. To be noted: P. falciparum in erythrocytes, SYBR Green DNA, 72 h; series mostly up to 28.7 µM. Put shortly: as §1
A further assay relates to TAB109. Described as above. The settings on record: P. falciparum in erythrocytes, SYBR Green DNA, 72 h; series mostly up to 28.7 µM. Put shortly:
as §1

For the next assay, the system named is TAB113. The assay is described as above. The settings on record: P. falciparum in erythrocytes, SYBR Green DNA, 72 h; series mostly up to 28.7 µM. Put shortly:
as §1

In another assay the test system is TAB165. Described as above. The settings on record: P. falciparum in erythrocytes, SYBR Green DNA, 72 h; series mostly up to 28.7 µM. An outline of the steps: as §1
In the next assay the test system is W2. The assay is described as above. To be noted: P. falciparum in erythrocytes, SYBR Green DNA, 72 h; series mostly up to 28.7 µM. An outline of the steps:
as §1

Another assay has as its system CRL-7250. In words: Cytotoxic Profiling of Annotated Libraries Using Quantitative High-Throughput Screening (AID 1296008). Also: potency is read from the fitted curve at half-maximal effect. As to max response: % is scaled to controls: 0 for no effect and ±100 for the full control effect. To be noted: Five cell lines viability, CellTiter-Glo ATP luminescence, 48-72 h; max response: stronger effect = lower value. Put shortly:
(§2)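 Compounds were pin-transferred onto cells and incubated 48 or 72 hr at 37 degree Celsius, 95% humidity. CellTiter-Glo was added, plates sat 10 min at room temperature, then ATP-coupled luminescence was imaged as the viability read-out.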

Another assay has as its system HEK293. The assay is described as above. The settings on record: Five cell lines viability, CellTiter-Glo ATP luminescence, 48-72 h; max response: stronger effect = lower value. An outline of the steps:
as §2

Records with an inconclusive call do not appear. Where a structure was tested more than once in an assay, its records may differ in their call. Values without a mark were called inactive. Activity calls are given as the source filed them. Calls follow the shape of the dose curve; as a rule, active = well fitted inhibition curve with a large enough effect; inconclusive = small, poorly fitted or top-dose-only effect; inactive = flat fitted curve, though single readings scatter.
Also: nearly all actives have a fitted effect of over 60% in size.

Consider `CC(C(=O)O)c1ccc(CC2CCCC2=O)cc1` (stereo not given), for which the Potency result in the assay with PC15, with PC26, in the assay with PC49, in the assay with SC27B, in the assay with TAB109 and in the assay with TAB113 was “inactive” throughout. Besides, the Potency result in the assay with TAB165 and with W2 was “inactive” each time. For the same compound, the max response with CRL-7250 is 2.29%. Moreover, in the assay with HEK293, the compound was classed as inactive.

Turning to `C[C@H](CS)C(=O)N1CCC[C@H]1C(=O)O`, the Potency entry in the assay with PC15, in the assay on PC26, in the assay on PC49, with SC27B, with TAB109 and in the assay on TAB113 was “inactive” throughout. In addition, the Potency result in the assay on TAB165 and in the assay on W2 was “inactive” in each case. Moreover, the max response with CRL-7250 is 1.04%; with HEK293 it was -1.78%.

As to `O=C(O)CN(CCN(CC(=O)O)CC(=O)O)CCN(CC(=O)O)CC(=O)O`, the Potency entry with PC15, in the assay on PC26, in the assay on PC49, with SC27B, with TAB109 and with TAB113 was “inactive” each time. Moreover, the Potency entry in the assay on TAB165 and in the assay with W2 was “inactive” throughout. In addition, the max response with CRL-7250 was -4.18%. Besides, the compound was classed as inactive in the assay with HEK293.

For the compound `CCCN(CCC)C(=O)C(CCC(=O)O)NC(=O)c1ccccc1` (stereo not given), the max response in the assay with CRL-7250 is -4.87%. Also, the outcome in the assay with HEK293 was inactive.

On to `NC(=O)c1cn(Cc2c(F)cccc2F)nn1`, for which the Potency entry in the assay with PC15, in the assay on PC26, with PC49, in the assay on SC27B, in the assay on TAB109 and in the assay with TAB113 was “inactive” in each case. Besides, the Potency entry in the assay on TAB165 and with W2 was “inactive” throughout. Moreover, the result in the assay with CRL-7250 was inactive. Moreover, the max response in the assay with HEK293 was 4.15%.

On to `C[C@@H](O)[C@H]1C(=O)N2C(C(=O)O)=C(SCCN=CN)C[C@H]12`, for which the figures for the max response in the assay with CRL-7250 and in the assay with HEK293 were -15.5% and -4.83%, respectively.

As for `CC(C)(C)NCC(O)c1cc(O)cc(O)c1` (stereo not given), the values for the max response in the assay on CRL-7250 and with HEK293 were -15.1% and -2.84%, respectively.

As to `C(=C\c1ccccc1)/CN1CCN(C(c2ccccc2)c2ccccc2)CC1`, in the assay on CRL-7250, the compound was classed as inactive. The Potency in the assay on HEK293 was 15 µM (active).

Take `NC(Cc1ccc(Cl)cc1)C(=O)O` (stereo not given): the Potency result with PC15, in the assay with PC26, in the assay on PC49, in the assay on SC27B, in the assay with TAB109 and in the assay on TAB113 was “inactive” in each case. Further, the Potency result with TAB165 and in the assay on W2 was “inactive” throughout. The max response in the assay with CRL-7250 was -4.47%. Besides, the result in the assay on HEK293 was inactive.

In the case of `Nc1c2c(nc3ccccc13)CCCC2O` (stereo not given), the Potency result in the assay on PC15, with PC26, in the assay with PC49, with SC27B, in the assay on TAB109 and with TAB113 was “inactive” each time. The Potency result in the assay on TAB165 and with W2 was “inactive” in each case. In the assay with CRL-7250, the max response was -0.206%. For the same compound, the outcome in the assay on HEK293 was inactive.

With `CN1C(=O)CC[C@H]1c1cccnc1`, the figures for the max response with CRL-7250 and with HEK293 were -11.6% and -8.79%, respectively.

Turning to `O=C(CCNNC(=O)c1ccncc1)NCc1ccccc1`, the Potency entry in the assay on PC15, in the assay on PC26, in the assay with PC49, with SC27B, with TAB109 and in the assay on TAB113 was “inactive” in each case. Also, the Potency result in the assay on TAB165 is “inactive”. Besides, the figures for the max response in the assay with CRL-7250 and with HEK293 were 0.469% and -20%, respectively.

For `C[C@]12C=CC(=O)C=C1CC[C@H]1[C@@H]3C[C@@H](O)[C@](O)(C(=O)CO)[C@@]3(C)C[C@H](O)[C@@]12F`, the max response with CRL-7250 is 3.67%. Further, in the assay with HEK293, the compound was classed as inactive.

For the compound `c1ccc2c(c1)CCCC2C1=NCCN1` (stereo not given), the max response in the assay on CRL-7250 was 0.704%; with HEK293, 3.92%.

For the compound `CO[C@@]1(NC(=O)CSCC#N)C(=O)N2C(C(=O)O)=C(CSc3nnnn3C)CS[C@@H]21`, the figures for the max response in the assay on CRL-7250 and in the assay with HEK293 were 2.03% and -2.42%, respectively.

Regarding `CC(=O)OC(C)C[N+](C)(C)C` (stereo not given), the max response is 1.65% in the assay on CRL-7250 and 3.97% in the assay with HEK293.

Consider `CCCOc1ccccc1-c1nc2n[nH]nc2c(=O)[nH]1`, for which the Potency entry with PC15, with PC26, with PC49, with SC27B, in the assay with TAB109 and in the assay with TAB113 was “inactive” throughout. For the same compound, the Potency result with TAB165 was “inactive”. The max response in the assay with CRL-7250 was -0.525%; in the assay on HEK293 it was 2.92%.

`CCCCOCCOCCOCc1cc2c(cc1CCC)OCO2`: the Potency entry with PC15, in the assay on PC26, in the assay on PC49, in the assay with SC27B, in the assay with TAB109 and with TAB113 was “inactive” throughout. Besides, the Potency entry in the assay with TAB165 and in the assay with W2 was “inactive” throughout. For the same compound, in the assay on CRL-7250, the Potency is 61.8 µM (active). The max response with CRL-7250 was 0.375%.

Consider `N[C@@H](COP(=O)(O)O)C(=O)O`, for which the compound was classed as inactive in the assay on CRL-7250. Besides, the max response with HEK293 was -2.26%.

Turning to `COC(=O)C1=C(C)NC(C)=C(C(=O)OCCN(C)Cc2ccccc2)C1c1cccc([N+](=O)[O-])c1` (stereo not given), the Potency was 21.1 µM (active) with CRL-7250 and 11.9 µM (active) in the assay on HEK293.

Turning to `CN(C)[C@@H]1C(=O)C(C(N)=O)=C(O)[C@@]2(O)C(=O)C3=C(O)c4c(O)ccc(Cl)c4[C@@H](O)[C@H]3C[C@@H]12`, in the assay on CRL-7250, the compound was classed as inactive.

Take `FC(F)(F)c1ccccc1-n1ccnc1`: the Potency entry with PC15, in the assay with PC26, with PC49, with SC27B, with TAB109 and in the assay with TAB113 was “inactive” each time. The Potency result in the assay on TAB165 and with W2 was “inactive” throughout. In the assay on CRL-7250, the compound was classed as inactive. The max response in the assay on HEK293 was -1.59%.

With `O=C(O)CP(=O)(O)O`, the Potency result with PC15, in the assay with PC26, in the assay with PC49, in the assay with SC27B, in the assay on TAB109 and in the assay on TAB113 was “inactive” in each case. Moreover, the Potency result in the assay with TAB165 was “inactive”. Moreover, in the assay on CRL-7250, the max response is -7.2%. The outcome in the assay with HEK293 was inactive.

Take `CCCNC(C)C(=O)Nc1ccccc1C` (stereo not given): the max response is -2.89% with CRL-7250 and 1.1% in the assay on HEK293.

Turning to `CCCCCN(CCCCC)C(=O)C(CCC(=O)O)NC(=O)c1ccc(Cl)c(Cl)c1` (stereo not given), the Potency result in the assay on PC15, with PC26, in the assay with PC49, in the assay on SC27B, with TAB109 and with TAB113 was “inactive” each time. Further, the Potency result in the assay on TAB165 and with W2 was “inactive” in each case. Also, the max response in the assay with CRL-7250 is -3.52%; in the assay on HEK293, -9.3%.

In the case of `CCOC(=O)c1cnc2c(cnn2CC)c1NN=C(C)C`, the Potency result with PC15, with PC26, with PC49, with SC27B, in the assay with TAB109 and in the assay on TAB113 was “inactive” each time. In addition, the Potency result in the assay with TAB165 is “inactive”. In addition, the max response was 1.67% in the assay on CRL-7250 and 2.79% in the assay on HEK293.

Turning to `COc1ccc2c(c1OC)C(=O)O[C@@H]2[C@H]1c2c(cc3c(c2OC)OCO3)CCN1C`, the max response in the assay with CRL-7250 is 4.94%.

In the case of `Cc1ccc(/C(=C\CN2CCCC2)c2ccccn2)cc1`, the max response was 0.263% in the assay with CRL-7250 and -16.2% in the assay with HEK293.

As for `Cc1ccc(Cl)c(Nc2ccccc2C(=O)O)c1Cl`, the Potency result with PC15, in the assay with PC26, in the assay on PC49, in the assay with SC27B, in the assay on TAB109 and in the assay on TAB113 was “inactive” in each case. Moreover, the Potency entry in the assay with TAB165 and in the assay with W2 was “inactive” throughout. Also, the max response in the assay with CRL-7250 was 2.33%. In the assay on HEK293, the outcome was inactive.

With `CCc1c(C)[nH]c2c1C(=O)C(CN1CCOCC1)CC2` (stereo not given), the outcome in the assay on CRL-7250 was inactive. Also, in the assay with HEK293, the max response is -11.2%.

In the case of `CNC1(C)C2CCC(C2)C1(C)C` (stereo not given), the Potency result in the assay on PC15, in the assay with PC26, in the assay on PC49, in the assay on SC27B, in the assay on TAB109 and in the assay on TAB113 was “inactive” in each case. In addition, the Potency entry with TAB165 is “inactive”. For the same compound, the max response in the assay with CRL-7250 is -2.13%; in the assay on HEK293, -9.06%.

For `CC(C)[N+](C)(CCOC(=O)C1c2ccccc2Oc2ccccc21)C(C)C`, the Potency entry in the assay with PC15, with PC26 and with PC49 was “inactive” throughout. Moreover, the max response in the assay with CRL-7250 was -3.69%; with HEK293 it was -1.62%.
